Test results as given in PubChem BioAssay AID1159580 (chemical genetic matrix, 2015).
The whole screen tested about 5,500 compounds, of which about 2,000 (36%) were called active. Roughly 18% stayed inconclusive and do not appear here. Cut-off read from the data, not from the text of the source: active = normalized growth mostly below about 0.91 (no sharp cut-off); inconclusive = no clear call, values can overlap the other calls; inactive = mostly above about 0.92. The list shows a part of the results.

Test: chemical genetic growth profiling, strain panel (AID 1159580);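 note: tested at 20 µM; growth read once vehicle control cultures reached saturation at 30 °C; 1 = growth at the plate median or of vehicle wells; lower values mean less growth of the strain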
Settings: growth OD

Measured: normalized growth

O=[N+]([O-])/N=C1/NCCN1Cc1ccc(Cl)cc1
inactive: S. cerevisiae deletion strains, locus YAL013W, strain DEP1, stronger effect = lower value 0.994 | S. cerevisiae deletion strains, locus YBR021W, strain FUR4, stronger effect = lower value 0.992 | S. cerevisiae deletion strains, locus YBR229C, strain ROT2, stronger effect = lower value 0.968 | S. cerevisiae deletion strains, locus YCL029C, strain bik1, stronger effect = lower value 0.99 | S. cerevisiae deletion strains, locus YDL035C, strain GPR1, stronger effect = lower value 0.988 | S. cerevisiae deletion strains, locus YDL074C, strain BRE1, stronger effect = lower value 1.05 | S. cerevisiae deletion strains, locus YDL101C, strain DUN1, stronger effect = lower value 0.993 | S. cerevisiae deletion strains, locus YDL134C, strain PPH21, stronger effect = lower value 0.984 | S. cerevisiae deletion strains, locus YDL185W, strain tfp1, stronger effect = lower value 0.986 | S. cerevisiae deletion strains, locus YDL192W, strain arf1, stronger effect = lower value 0.993 | S. cerevisiae deletion strains, locus YDR101C, strain arx1, stronger effect = lower value 0.998 | S. cerevisiae deletion strains, locus YDR150W, strain NUM1, stronger effect = lower value 1 | S. cerevisiae deletion strains, locus YDR162C, strain NBP2, stronger effect = lower value 1.02 | S. cerevisiae deletion strains, locus YDR318W, strain mcm21, stronger effect = lower value 0.984 | S. cerevisiae deletion strains, locus YDR388W, stronger effect = lower value 0.994 | S. cerevisiae deletion strains, locus YDR502C, strain sam2, stronger effect = lower value 0.988 | S. cerevisiae deletion strains, locus YEL061C, strain CIN8, stronger effect = lower value 0.989 | S. cerevisiae deletion strains, locus YER110C, stronger effect = lower value 0.986 | S. cerevisiae deletion strains, locus YER155C, strain BEM2, stronger effect = lower value 1 | S. cerevisiae deletion strains, locus YER167W, strain BCK2, stronger effect = lower value 0.988 | S. cerevisiae deletion strains, locus YGL078C, strain dbp3, stronger effect = lower value 0.995 | S. cerevisiae deletion strains, locus YGL086W, strain mad1, stronger effect = lower value 0.979 | S. cerevisiae deletion strains, locus YGL248W, strain PDE1, stronger effect = lower value 0.979 | S. cerevisiae deletion strains, locus YGR078C, strain PAC10, stronger effect = lower value 1.02 | S. cerevisiae deletion strains, locus YGR135W, strain pre9, stronger effect = lower value 0.992 | S. cerevisiae deletion strains, locus YGR229C, strain SMI1, stronger effect = lower value 1 | S. cerevisiae deletion strains, locus YGR252W, strain gcn5, stronger effect = lower value 0.989 | S. cerevisiae deletion strains, locus YHR030C, strain SLT2, stronger effect = lower value 0.963 | S. cerevisiae deletion strains, locus YHR079C, strain IRE1 (second series), stronger effect = lower value 0.987 | S. cerevisiae deletion strains, locus YHR094C, strain hxt1, stronger effect = lower value 0.996 | S. cerevisiae deletion strains, locus YHR129C, strain ARP1, stronger effect = lower value 0.994 | S. cerevisiae deletion strains, locus YHR200W, strain rpn10, stronger effect = lower value 0.988 | S. cerevisiae deletion strains, locus YIL066C, strain RNR3, stronger effect = lower value 0.985 | S. cerevisiae deletion strains, locus YIL073C, strain SPO22, stronger effect = lower value 0.995 | S. cerevisiae deletion strains, locus YIL125W, strain kgd1, stronger effect = lower value 0.993 | S. cerevisiae deletion strains, locus YIR030C, strain dcg1, stronger effect = lower value 0.988 | S. cerevisiae deletion strains, locus YJL095W, strain BCK1, stronger effect = lower value 1.01 | S. cerevisiae deletion strains, locus YJL134W, strain LCB3, stronger effect = lower value 0.987 | S. cerevisiae deletion strains, locus YJL168C, strain set2, stronger effect = lower value 0.992 | S. cerevisiae deletion strains, locus YJL187C, strain SWE1 (second series), stronger effect = lower value 0.985 | S. cerevisiae deletion strains, locus YJR043C, strain POL32, stronger effect = lower value 1 | S. cerevisiae deletion strains, locus YJR075W, strain HOC1, stronger effect = lower value 0.998 | S. cerevisiae deletion strains, locus YKL009W, strain mrt4, stronger effect = lower value 1.01 | S. cerevisiae deletion strains, locus YKL068W, stronger effect = lower value 0.991 | S. cerevisiae deletion strains, locus YKL085W, strain MDH1 (second series), stronger effect = lower value 0.989 | S. cerevisiae deletion strains, locus YKL085W, strain MDH1, stronger effect = lower value 0.989 | S. cerevisiae deletion strains, locus YKL190W, strain CNB1, stronger effect = lower value 0.997 | S. cerevisiae deletion strains, locus YKR001C, strain vps1, stronger effect = lower value 0.983 | S. cerevisiae deletion strains, locus YLR039C, strain RIC1, stronger effect = lower value 1.01 | S. cerevisiae deletion strains, locus YLR058C, strain SHM2, stronger effect = lower value 0.986 | S. cerevisiae deletion strains, locus YLR102C, strain apc9, stronger effect = lower value 0.996 | S. cerevisiae deletion strains, locus YLR262C, strain YPT6, stronger effect = lower value 1.02 | S. cerevisiae deletion strains, locus YLR268W, strain sec22, stronger effect = lower value 0.995 | S. cerevisiae deletion strains, locus YLR330W, strain CHS5, stronger effect = lower value 0.988 | S. cerevisiae deletion strains, locus YLR342W, strain FKS1 (second series), stronger effect = lower value 0.965 | S. cerevisiae deletion strains, locus YLR371W, strain rom2, stronger effect = lower value 0.987 | S. cerevisiae deletion strains, locus YLR418C, strain cdc73, stronger effect = lower value 1 | S. cerevisiae deletion strains, locus YML016C, strain PPZ1, stronger effect = lower value 0.999 | S. cerevisiae deletion strains, locus YML032C, strain rad52, stronger effect = lower value 0.98 | S. cerevisiae deletion strains, locus YML124C, strain tub3, stronger effect = lower value 0.985 | S. cerevisiae deletion strains, locus YMR078C, strain ctf18, stronger effect = lower value 0.981 | S. cerevisiae deletion strains, locus YMR223W, strain ubp8, stronger effect = lower value 0.993 | S. cerevisiae deletion strains, locus YMR263W, strain SAP30, stronger effect = lower value 1 | S. cerevisiae deletion strains, locus YMR307W, strain GAS1, stronger effect = lower value 1.03 | S. cerevisiae deletion strains, locus YNL067W, strain RPL9B, stronger effect = lower value 1.01 | S. cerevisiae deletion strains, locus YNL128W, strain TEP1, stronger effect = lower value 0.989 | S. cerevisiae deletion strains, locus YNL153C, strain GIM3, stronger effect = lower value 1 | S. cerevisiae deletion strains, locus YNL233W, strain BNI4, stronger effect = lower value 1 | S. cerevisiae deletion strains, locus YNL250W, strain rad50, stronger effect = lower value 0.987 | S. cerevisiae deletion strains, locus YNL271C, strain bni1, stronger effect = lower value 0.992 | S. cerevisiae deletion strains, locus YNL298W, strain CLA4, stronger effect = lower value 0.989 | S. cerevisiae deletion strains, locus YNL307C, strain MCK1, stronger effect = lower value 0.992 | S. cerevisiae deletion strains, locus YNL322C, strain KRE1, stronger effect = lower value 0.992 | S. cerevisiae deletion strains, locus YNR052C, strain pop2, stronger effect = lower value 0.975 | S. cerevisiae deletion strains, locus YOL006C, strain TOP1, stronger effect = lower value 1.03 | S. cerevisiae deletion strains, locus YOL012C, strain htz1 0.909 | S. cerevisiae deletion strains, locus YOL147C, strain pex11, stronger effect = lower value 0.991 | S. cerevisiae deletion strains, locus YOR061W, strain CKA2, stronger effect = lower value 0.992 | S. cerevisiae deletion strains, locus YOR069W, strain VPS5, stronger effect = lower value 0.97 | S. cerevisiae deletion strains, locus YOR136W, strain idh2, stronger effect = lower value 0.992 | S. cerevisiae deletion strains, locus YOR144C, strain elg1, stronger effect = lower value 0.994 | S. cerevisiae deletion strains, locus YOR184W, strain ser1, stronger effect = lower value 0.998 | S. cerevisiae deletion strains, locus YOR316C, strain cot1, stronger effect = lower value 0.989 | S. cerevisiae deletion strains, locus YPL055C, strain LGE1, stronger effect = lower value 1.03 | S. cerevisiae deletion strains, locus YPL241C, strain CIN2, stronger effect = lower value 0.997 | S. cerevisiae deletion strains, locus YPR119W, strain clb2, stronger effect = lower value 0.987 | S. cerevisiae deletion strains, locus YPR141C, strain kar3, stronger effect = lower value 0.988 | S. cerevisiae deletion strains, locus YPR163C, strain tif3, stronger effect = lower value 0.982 | S. cerevisiae deletion strains, locus YPR167C, strain met16, stronger effect = lower value 0.996 | S. cerevisiae deletion strains, strain wtn01, stronger effect = lower value 0.983 | S. cerevisiae strains, strain wild type, stronger effect = lower value 0.989
